Source: PubChem (National Center for Advancing Translational Sciences (NCATS))
This is a sample that favours compounds with a hit; in the whole collection about 5% have one here.
VACV Venus inh = vaccinia inhibition (Venus reporter) | Vaccinia virus Venus reporter expression, fluorescence | Potency, µM (highest dose often 36.5 µM), for the others: at the top dose activity change, negative = inhibition, usual class: inhibitors | 0.46% of 330,000 active; calls by dose curve; tested in A549 cells; further: potency means the concentration at half of the fitted maximal effect; on the % scale 0 is the no-effect control and ±100 the full control effect; nearly all actives have a fitted effect of over 30% in size
Tb PYK inh = blocks Trypanosoma brucei pyruvate kinase. Q57TT1. TbPYK enzyme, Kinase-Glo Plus ATP luminescence, 45 min. Potency, µM (highest dose often 76.8 µM), inactives show top-dose activity, negative = inhibition, actives largely listed as inhibitors. 0.12% of 410,000 active; further: potency means the concentration at half of the fitted maximal effect; on the % scale 0 is the no-effect control and ±100 the full control effect; nearly all actives have a fitted effect of over 50% in size
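TbPYK + substrate in 50 mM TEA pH 7.2, 100 mM KCl, 10 mM MgCl2, 0.05% BSA, 0.01% Tween-20; cpd pinned; ADP 130 uM final; 45 min RT; Kinase-Glo Plus 10 min; luminescence endpoint.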
LmPK inhibitor = blocks Leishmania mexicana pyruvate kinase activity; Potency, µM (top dose mostly 57.5 µM), inactives show at the highest dose activity change, negative = inhibition, hits mostly inhibitors; 0.37% of 290,000 active; Q27686; purified LmPK, Kinase-Glo ATP luminescence, 1 h; further: potency means the concentration at half of the fitted maximal effect; on the % scale 0 is the no-effect control and ±100 the full control effect
Target sequence (Q27686 whole entry, looked up): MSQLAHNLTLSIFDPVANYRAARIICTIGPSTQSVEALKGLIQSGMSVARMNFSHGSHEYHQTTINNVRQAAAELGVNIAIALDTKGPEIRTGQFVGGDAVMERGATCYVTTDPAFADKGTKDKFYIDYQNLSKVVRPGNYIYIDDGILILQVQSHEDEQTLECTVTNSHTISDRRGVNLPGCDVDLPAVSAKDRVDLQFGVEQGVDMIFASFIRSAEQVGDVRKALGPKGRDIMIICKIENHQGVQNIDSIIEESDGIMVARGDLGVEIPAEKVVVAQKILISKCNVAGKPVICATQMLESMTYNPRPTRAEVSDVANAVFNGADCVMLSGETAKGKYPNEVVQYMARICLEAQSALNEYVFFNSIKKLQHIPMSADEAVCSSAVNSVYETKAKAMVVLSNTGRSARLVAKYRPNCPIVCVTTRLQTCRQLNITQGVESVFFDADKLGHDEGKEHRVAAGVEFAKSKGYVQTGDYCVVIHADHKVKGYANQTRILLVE
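ATP generated from ADP (0.1 mM) and PEP (0.5 mM) by 0.1 nM LmPK over 1 h at room temperature (pH 7.2 imidazole buffer) was detected by coupled luciferase luminescence. Values were normalized to uninhibited and no-enzyme wells.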
Vaccinia mCherry = vaccinia inhibition (mCherry reporter); Vaccinia virus mCherry reporter infection, fluorescence; Potency, µM (series often up to 36.5 µM), for the others: at the highest dose activity change, negative = inhibition, hits mostly inhibitors; 0.63% of 310,000 active; AID 720579; calls by dose curve; tested in A549 cells; further: potency means the concentration at half of the fitted maximal effect; on the % scale 0 is the no-effect control and ±100 the full control effect; nearly all actives have a fitted effect of over 35% in size
HCMV inh = blocks human cytomegalovirus replication. 4.5% of 410,000 active. activity change, negative = inhibition, % at 57.5 µM. HFF cells, HCMV-luciferase reporter, 72 h; active compounds read low; in the data active means activity change below about -60%; inconclusive means no clear call, values can overlap the other calls; inactive means above about -39%; further: on the % scale 0 is the no-effect control and ±100 the full control effect
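Luciferase read-out from HCMV-luciferase-infected HFFs (MOI 1 PFU/cell) 72 h post infection at 37C; compounds added after 16 h cell attachment; activity normalized between buffer-only basal and Salinomycin (10uM) inhibitor controls.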
LmPK inh confirm = Confirms inhibition of Leishmania mexicana pyruvate kinase | purified LmPK, Kinase-Glo ATP luminescence, 1 h | 40% of 150 active | Potency, µM (doses to about 57.5 µM), inactives show at the top dose activity change, negative = inhibition, most hits filed as inhibitors | shares compounds with LmPK inhibitor;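 active means compounds giving a full or partial concentration-response curve, as inhibitors or activators; inconclusive means weak, top-dose-only or unclear curve responses; inactive means no response at any tested dose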
* marks the source's active call; other numbers are inactive results. Unless noted, the call rests on the fitted dose curve; in most records, active means well fitted curve in the direction sought with a large enough effect; inconclusive means small, poorly fitted or top-dose-only effect, or another doubt; inactive means no such curve, though single readings can be large; an effect the other way counts as inactive or inconclusive.

How did c1ccc(-c2c(-c3ccccc3)n(Cc3ccco3)c3ncnc(NCCCn4ccnc4)c23)cc1 do in these assays?
VACV Venus inh: 13µM*; Tb PYK inh: 0%; LmPK inhibitor: 2%; Vaccinia mCherry: inconclusive

Results for c1ccc(C2=NNC(=NC3CC3)SC2)cc1 ?
VACV Venus inh: -8%; Tb PYK inh: inconclusive; LmPK inhibitor: 4.5µM*; Vaccinia mCherry: inactive; HCMV inh: 1; LmPK inh confirm: 15µM*

What do the screens show for `Fc1ccc(-c2nc3n(n2)Cc2ccccc2-3)cc1`?
VACV Venus inh: -15%; Tb PYK inh: -11%; LmPK inhibitor: 3.5µM*; HCMV inh: 150; LmPK inh confirm: inconclusive

Results for Cc1ccc(S(=O)(=O)n2ccc3c(OCCOCCSCC(NC(=O)OC(C)(C)C)C(=O)O)cccc32)cc1 (stereo unspecified) ?
VACV Venus inh: -18%; Tb PYK inh: 2%; LmPK inhibitor: 11%; Vaccinia mCherry: -17%; HCMV inh: -2

Results for CCN(CC)S(=O)(=O)c1cc(C(=O)Nc2cccnc2)ccc1Cl ?
Tb PYK inh: -9%; LmPK inhibitor: 6%; HCMV inh: -21

Results for CN(CC(=O)Nc1ccc(Cl)c(C(F)(F)F)c1)C(=O)c1cccnc1Sc1ccccc1 ?
Tb PYK inh: -3%; LmPK inhibitor: -4%; HCMV inh: 7

Results for Cc1occc1C(=O)O/N=C(\N)c1ccccc1 ?
VACV Venus inh: -6%; Tb PYK inh: inconclusive; LmPK inhibitor: 3.5µM*; Vaccinia mCherry: -9%; HCMV inh: 25; LmPK inh confirm: 10µM*

What do the screens show for `COc1cc2c(cc1OC)CN(Cc1cc(=O)n3cc(C)ccc3n1)CC2`?
VACV Venus inh: 2%; Tb PYK inh: 2%; LmPK inhibitor: -3%; Vaccinia mCherry: -14%; HCMV inh: 0

How did COc1ccc(CN=C2NC(=O)CC(C(=O)Nc3ccc(F)cc3)S2)cc1 (stereo unspecified) do in these assays?
VACV Venus inh: -6%; Tb PYK inh: -11%; LmPK inhibitor: 2%; Vaccinia mCherry: -8%; HCMV inh: 17

How did Cc1cc(C)c(S(=O)(=O)n2ccc(-c3ccc(OCCN(C)c4ccccn4)cc3)n2)c(C)c1 do in these assays?
VACV Venus inh: -20%; Tb PYK inh: -5%; LmPK inhibitor: 3%; Vaccinia mCherry: -22%; HCMV inh: 19; LmPK inh confirm: 2%

How did CCCC1CCC(C(=O)n2nc(N)c3cc4ccc(OC)cc4nc32)CC1 (stereo unspecified) do in these assays?
VACV Venus inh: 3%; Tb PYK inh: -1%; LmPK inhibitor: 7%; Vaccinia mCherry: 42%; HCMV inh: -21

What do the screens show for `CC(C)C(NC(=O)c1ccc2c(c1)OCO2)C(=O)N/N=C\c1ccco1` (stereo unspecified)?
VACV Venus inh: 16%; Tb PYK inh: -4%; LmPK inhibitor: -1%; Vaccinia mCherry: 13%; HCMV inh: 8; LmPK inh confirm: 8%

Results for CCOC(=O)[C@]12Cc3cc(C)ccc3[C@H]1N(Cc1ccccc1)C(=O)c1ccccc12 ?
VACV Venus inh: -22%; Tb PYK inh: -2%; Vaccinia mCherry: -22%; HCMV inh: -13

What do the screens show for `Cc1cc(Nc2ccc(C)c(Cl)c2)n2nc(-c3ccccc3)nc2n1`?
VACV Venus inh: -12%; Tb PYK inh: -3%; Vaccinia mCherry: -20%; HCMV inh: -27

Results for O=C1C(Nc2ccc(O)cc2)=C/C(=N/S(=O)(=O)c2cccs2)c2ccccc21 ?
VACV Venus inh: 2µM*; Tb PYK inh: -23%; LmPK inhibitor: inconclusive; Vaccinia mCherry: inconclusive; HCMV inh: -99*

What do the screens show for `COCCC(=O)Nc1ccc2c(c1)CN(C(=O)CSC)CC2`?
VACV Venus inh: -14%; Tb PYK inh: 2%; LmPK inhibitor: -2%; Vaccinia mCherry: inactive; HCMV inh: 10

Results for Cc1ccc(C(=O)C2CCNCC2)cc1 ?
Tb PYK inh: 2%; LmPK inhibitor: -1%; HCMV inh: 39

How did O=C(CCCc1ccccc1)NCCN1CCOCC1 do in these assays?
VACV Venus inh: -1%; Tb PYK inh: 3%; LmPK inhibitor: -1%; Vaccinia mCherry: -8%; HCMV inh: -100*

Results for O=C(Nc1ccc(Cl)cc1C(=O)c1ccccc1)c1ccccc1Br ?
VACV Venus inh: -4%; Tb PYK inh: 2%; Vaccinia mCherry: -6%; HCMV inh: -29

Results for O=C(Cc1ccccc1)Nc1scc(-c2ccccc2)c1C(=O)N1CCOCC1 ?
VACV Venus inh: -13%; Tb PYK inh: -1%; LmPK inhibitor: 1%; Vaccinia mCherry: -4%

Results for COc1cc(CN2CCN(c3cccc(Cl)c3)CC2)cc(OC)c1OC ?
Tb PYK inh: 6%; LmPK inhibitor: -3%; HCMV inh: 29

How did CCCn1c(CNC(=O)c2ccccc2)nc2ccccc21 do in these assays?
VACV Venus inh: -6%; Tb PYK inh: 0%; LmPK inhibitor: -1%; Vaccinia mCherry: inconclusive; HCMV inh: -27

Results for Cc1ccc(-c2cc3c(nn2)-c2ccccc2C3=O)cc1 ?
VACV Venus inh: 3%; Tb PYK inh: inconclusive; LmPK inhibitor: 7.1µM*; Vaccinia mCherry: inconclusive; HCMV inh: 0; LmPK inh confirm: 10µM*
